Source: ChEMBL document CHEMBL3988442, “University of Dundee, Small-Polar-MMV Screening Library” (2021)
Among all 48,000 compounds or so, about 13,000 (27%) showed an effect of 50% or more. The list shows a part of the results.

Tested on: Wolbachia pipientis
Assay: Anti-Wolbachia Cell-Based Screen
Assay type: functional
Set-up: scale not given: in the data most compounds retested in dose-response had high values
Conditions: 5 µM

| SMILES | Percent Effect [%] |
| --- | --- |
| COc1ccc2cc(C(=O)N3CCCCC3Cn3cccn3)[nH]c2c1 (stereo not drawn) | -2.712 |
| Cc1noc(C)c1CN(C)C(=O)c1cnc(C2CC2)nc1O | -11.89 |
| Cc1cccc2c1nc(COCC(=O)O)n2-c1cnc(N)cn1 | 0.6066 |
| Cc1nccn1-c1cc(CNC(=O)CCC2CCCO2)ccn1 (stereo not drawn) | 10.65 |
| CC(C)C(=O)NC1CCCN(C(=O)c2ccccc2O)C1 (stereo not drawn) | 105 |
| Cl.c1cnc2c(c1)cc([C@H]1CCCO1)n2CCN1CCCCC1 | -14.33 |
| Cc1cccc2c(=O)n(C(C)Cc3cccnc3)cnc12 (stereo not drawn) | 5.15 |
| Cc1cnc(N2CCCC(c3ccccc3)C2)nc1-c1ccnn1C (stereo not drawn) | -17.82 |
| COc1ccc(CN2CCOC[C@H](OCc3ccccc3)C2)cc1 | -4.744 |
| Cc1oncc1C(=O)N1CC[C@H]2[C@H]1CCN2S(C)(=O)=O | 102.2 |
| COCC(=O)N1CCO[C@]2(CCC[C@H]2COC)C1 | 106.8 |
| COCC(=O)Nc1ccc(-c2noc([C@@H]3CCCN3CC(C)C)n2)cn1 | 49.09 |
| CCN(C)C(=O)c1ccc(N(C)Cc2cc(-c3cccnc3)no2)nc1 | 3.484 |
| O=C([C@H]1C[C@H]2[C@H](CCN2Cc2cccs2)O1)N1CCOCC1 | 91.43 |
| O=C(NCCCn1ccnc1)C1COCC(=O)N1Cc1ccccc1 (stereo not drawn) | -1.911 |
| CN(C)c1cc(C(=O)N2CCCN(Cc3nccn3C)CC2)ccn1 | 107 |
| Cc1ccccc1CN1CCOC(c2nccc(CN(C)C)n2)C1 (stereo not drawn) | 127.2 |
| Cc1cc(=O)[nH]c(-n2nc(C)c(CCC(=O)NCC(C)C)c2C)n1 | 133.4 |
| O=C1NCCN(CC2CCCCC2)C1CC(=O)N1CCc2n[nH]cc2C1 (stereo not drawn) | -15.6 |
| NCc1cn(-c2ccccc2C(=O)NCc2cccc(Cl)c2)cn1 | -5.254 |
| CS(=O)(=O)N1C[C@H]2CCCN(Cc3nccs3)[C@H]2C1.O=C(O)C(F)(F)F | 1.749 |
| Cc1noc(CNc2ccccc2N2CCCCC2)n1 | 5.096 |
| c1ccc(-c2noc(CN3CCC(c4ccn[nH]4)CC3)n2)cc1 | 3.848 |
| CC(NC(=O)Cc1cc2c(cc1Cl)OCCO2)c1ccncn1 (stereo not drawn) | -8.722 |

| SMILES | Percent Effect [%] |
| --- | --- |
| CNS(=O)(=O)c1cccc(CNc2ccc(C#N)cn2)c1 | 2.285 |
| O=C(NC1CC1)[C@H]1C[C@H]2OCC[C@H]2N(Cc2ccco2)C1 | -4.068 |
| Cn1c(CC2CCS(=O)(=O)C2)nnc1SCCOc1cccc(Cl)c1 (stereo not drawn) | -0.5002 |
| CC(C)CN1CCN(C(=O)c2cc(=O)c3ccccc3[nH]2)CC1 | -0.8051 |
| Cc1cc(C)c2nc(CN3CCC(N4CCOCC4)CC3)cc(O)c2c1 | -11.95 |
| O=C(NCCNc1ncccn1)C1CCN(C(=O)C2CC2)CC1 | 7.876 |
| O=C(CCN1CCCN(c2nccs2)CC1)Nc1ccccc1 | 4.493 |
| CCC(=O)c1ccc(OCC(=O)NC(C)c2nnn[nH]2)cc1 (stereo not drawn) | -5.336 |
| CCc1nc(CN2CCCN(C(=O)CCc3ccco3)CC2)cs1 | -5.985 |
| Cc1ccnn1CC(=O)N1CCN(C2CCc3ccccc3C2)CC1 (stereo not drawn) | -4.494 |
| Cn1cc(CN2CC[C@@H]3O[C@H](C(=O)N4CCOCC4)C[C@@H]32)cn1 | 5.245 |
| COc1ccc(C2=CCN(C(=O)C3CCN(C)C(=O)C3)CC2)cc1 (stereo not drawn) | -8.99 |
| O=C(Cc1ccc(F)cc1)N1CCCC(c2n[nH]c3nccnc23)C1 (stereo not drawn) | 91.78 |
| Cc1cc(C)nc(N2Cc3cnn(Cc4ccc(F)cc4)c3C2)n1 | 10.67 |
| Cc1ccsc1CN(CCN(C)C)C(=O)c1ccc(C#N)nc1 | -1.147 |
| Cc1cc(F)ccc1CN1CCCC2(C1)OCCO2 | -1.552 |
| O=C(NCC1CCCCO1)c1cc(Cn2cnc3ccccc32)[nH]n1 (stereo not drawn) | -5.339 |
| O=C(O)C(F)(F)F.O=C1CC(c2ccncc2)C2(CCN(C(=O)c3cccs3)CC2)N1 (stereo not drawn) | 1.39 |
| Cc1nc2cc(=O)[nH]n2c(C)c1CC(=O)Nc1cn[nH]c1 | -20.81 |
| CSc1[nH]nc(NC(=O)c2cccnc2)c1C#N | 127.6 |
| COCCN1C2(CCN(C(=O)c3cccs3)C2)c2ccccc2S1(=O)=O (stereo not drawn) | 112.6 |
| Cn1nc(COCC2CC2)c2c1CCN(Cc1cccs1)C2.O=C(O)C(F)(F)F | 99.16 |
| CC1CN(C(=O)C2(c3cccc(F)c3)CCOCC2)CCO1 (stereo not drawn) | -11.59 |
| O[C@H]1Cc2ccccc2[C@H]1n1ccnc1-c1cc2n(n1)CCNC2 | -8.508 |
